Assay results from PubChem BioAssay (NCATS).
Records with an inconclusive call do not appear. Calls of active or inactive are those of the source. Calls follow the shape of the dose curve; as a rule, active = well fitted inhibition curve with a large enough effect; inconclusive = small, poorly fitted or top-dose-only effect; inactive = flat fitted curve, though single readings scatter.

Columns and labels:
Assay in all cases: qHTS profiling for inhibitors of Plasmodium falciparum proliferation (AID 504749); also: nearly all actives have a fitted effect of over 60% in size
Conditions in all cases: P. falciparum in erythrocytes, SYBR Green DNA, 72 h; series mostly up to 28.7 µM
CP335 = tested on: CP335
How it was run: (§1)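 Infected RBCs, 0.3% parasitemia/2.5% Hct final; cpd 72 h, 37 C, 5% CO2; lysis buffer with saponin/triton/SYBR Green I, o/n RT dark; FI 485/535; norm. to artemisinin (0.29 uM) and DMSO.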

DFO2036 = tested on: DFO2036
How it was run: as §1

DIV14 = tested on: DIV14
How it was run: as §1

DIV17 = tested on: DIV17
How it was run: as §1

DIV30 = tested on: DIV30
How it was run: as §1

Dd2 = tested on: Dd2
How it was run: as §1

ECU = tested on: ECU
How it was run: as §1

FAB9 = tested on: FAB9
How it was run: as §1

GB4 = tested on: GB4
How it was run: as §1

HB3 = tested on: HB3
How it was run: as §1

ICS = tested on: ICS
How it was run: as §1

JCK = tested on: JCK
How it was run: as §1

N140 = tested on: N140
How it was run: as §1

P93_24 = tested on: P93_24
How it was run: as §1

P94_40 = tested on: P94_40
How it was run: as §1

PAD = tested on: PAD
How it was run: as §1

PC15 = tested on: PC15
How it was run: as §1

PC26 = tested on: PC26
How it was run: as §1

PC49 = tested on: PC49
How it was run: as §1

SC27B = tested on: SC27B
How it was run: as §1

Measured: Potency
Potency is read from the fitted curve at half-maximal effect.

COc1ccc(S(=O)(=O)Nc2nnc(CC(C)C)s2)cc1
inactive: all assays above

C#CCN(C)Cc1ccccc1
inactive: all assays above

CC(=O)NC(Cc1ccccc1)C(=O)O (stereo not given)
inactive: all assays above

CC[C@@]1(c2ccccc2)NC(=O)N(C)C1=O
inactive: all assays above

Nc1ccc(S(=O)(=O)Nc2ccccc2)cc1
inactive: all assays above

NCCNCCNCCNCCN
inactive: all assays above

CC(=O)Oc1ccc(C2(c3ccc(OC(C)=O)cc3)C(=O)Nc3ccccc32)cc1
inactive: all assays above

O=Cc1ccccc1C=O
inactive: all assays above

CC(=O)Nc1ccc(/C=N/NC(N)=S)cc1
inactive: all assays above

CCOC(=O)[C@H](CCc1ccccc1)N[C@@H](C)C(=O)N1C(=O)N(C)C[C@H]1C(=O)O
inactive: all assays above

CCC(=O)c1ccc(O)cc1
inactive: all assays above

N[C@@H](CSCCCO)C(=O)O
inactive: all assays above

CCCCN(CCCC)CCCOC(=O)c1ccc(N)cc1
inactive: all assays above

Oc1cccc(O)c1
inactive: all assays above

Cc1cccc(Nc2cc(Cl)nc(SCC(=O)O)n2)c1C
inactive: all assays above

COc1cc2[nH]c(=O)[nH]c(=O)c2cc1OC
inactive: all assays above

CC(=O)CCC(=O)O
inactive: all assays above

COc1ccccc1O
inactive: all assays above

NC(=O)NC(=O)Cc1ccccc1
inactive: all assays above

O=C(Oc1ccccc1C(=O)O)c1ccccc1O
inactive: all assays above

C=Cc1c(C)c2cc3[nH]c(cc4nc(cc5nc(cc1[nH]2)C(C)=C5CCC(=O)O)C(CCC(=O)O)=C4C)c(C)c3C=C
inactive: all assays above

O=c1[nH]c(=O)c2[nH]c(=O)[nH]c2[nH]1
inactive: all assays above

NC(=O)NNc1ccccc1
inactive: all assays above

O=C(O)COc1nn(Cc2ccccc2)c2ccccc12
inactive: all assays above

CCN(CC)CCNC(=O)c1cc(Cl)c(N)cc1OC
inactive: all assays above

CC1(C)[C@@H]2CC[C@@]1(C)C(=O)C2
inactive: all assays above

[O-][n+]1cccc(CO)c1
inactive: all assays above

O=c1cc(CO)occ1O
inactive: all assays above

CCN(CC)CCSC(=O)C(c1ccccc1)c1ccccc1
inactive: all assays above

CCOC(=O)c1ccc(O)cc1
inactive: all assays above

CC12CCC(CC1)C(C)(C)O2
inactive: all assays above

CCC(=O)Nc1ccc(O)cc1
inactive: all assays above

O=C(O)[C@@H]1CSCN1
inactive: all assays above

CCOc1ccc2ccccc2c1C(=O)N[C@@H]1C(=O)N2[C@@H]1SC(C)(C)[C@@H]2C(=O)O
inactive: all assays above

O=S(=O)(O)NC1CCCCC1
inactive: all assays above

Cc1cccc(C)c1NC(=O)CN(CC(=O)O)CC(=O)O
inactive: all assays above

CC(C)(C)NCC(O)COc1ccc(NC(=O)NC2CCCCC2)cc1 (stereo not given)
inactive: all assays above

O=C1NS(=O)(=O)c2ccccc21
inactive: all assays above

CC(C)(C)C(=O)NCCCC(=O)O
inactive: all assays above

O=C(O)c1ccccc1-c1ccc(C(F)(F)F)cc1
inactive: all assays above

CC(O)COc1ccccc1 (stereo not given)
inactive: all assays above

Cc1cc(CC(=O)O)n(C)c1C(=O)c1ccc(Cl)cc1
inactive: all assays above

COc1ccc2c(c1)C(=O)N(CCc1ccc(S(=O)(=O)NC(=O)NC3CCCCC3)cc1)C(=O)C2(C)C
inactive: all assays above

O=C(O)CC(O)C(=O)O (stereo not given)
inactive: all assays above

Nc1ccc(S(=O)(=O)Nc2nccs2)cc1
inactive: all assays above

CCCOC(=O)c1ccccc1
inactive: all assays above

O=C1NC(=O)[C@@]2(CCOc3ccc(F)cc32)N1
inactive: all assays above

CCCCOc1cc(C(=O)OCCN(CC)CC)ccc1N
inactive: all assays above

CC1=C(/C=C/C(C)=C/C=C/C(C)=C/C(=O)O)C(C)(C)CCC1
inactive: all assays above

Cc1cc(O)cc2c1O[C@](C)(CCC[C@H](C)CCC[C@H](C)CCCC(C)C)CC2
active: ICS 8.91 µM
inactive: all other assays above

CCCCCCCCCCCCCCCC(=O)NCCO
inactive: all assays above

O=c1cc[nH]c(=S)[nH]1
inactive: all assays above

OCC(O)CN1CCN(c2ccccc2)CC1 (stereo not given)
inactive: all assays above

CCCCCCCCCCCCOS(=O)(=O)O
inactive: all assays above

CC(O)CN(CCN(CC(C)O)CC(C)O)CC(C)O (stereo not given)
inactive: all assays above

COc1cc(C(=O)N2CCOCC2)cc(OC)c1OC
inactive: all assays above

Cn1c(=O)c2c(ncn2CC2OCCO2)n(C)c1=O
inactive: all assays above

C[C@H](N)[C@H](O)c1cccc(O)c1
inactive: all assays above
